High-throughput results as filed in PubChem BioAssay.
In the library only some 19% were active in any assay of this set; here they are far more common.
DT40 TDP1 CPT: qHTS for Inhibitors of human tyrosyl-DNA phosphodiesterase 1 (TDP1): qHTS in cells in presence of CPT; chicken DT40 Tdp1-/-;hTDP1 cells + 20 nM CPT, ATP luminescence, 48 h; Potency, µM (titrated, usually from 46.2 µM), for the others: top-dose activity change, negative = growth inhibition, actives largely listed as inhibitors; hit rate 12% among 420,000; also: potency is read from the fitted curve at half-maximal effect; nearly all actives have a fitted effect of over 55% in size
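Chicken DT40 Tdp1-/- cells complemented with human TDP1, 400 cells/well, exposed to compounds plus 20 nM camptothecin for at least 48 h at 37 C; viability read as ATP content by CellTiter-Glo luminescence.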
IL1B secr inh: qHTS for Inhibitors of Inflammasome Signaling: IL-1-beta AlphaLISA Primary Screen; AID 743279, 2014; THP-1 LPS/ATP IL-1B secretion, AlphaLISA, 16 h; hits give low values; activity change, % at 57.5 µM; hit rate 4.7% among 360,000; in the data active = activity change below about -50%; inconclusive = mostly about -30% to -49%
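THP-1 cells pretreated 1 hr with compounds (up to 57.5 uM final), then stimulated with LPS (250 ng/mL final) plus ATP (1.25 mM final); secreted IL-1B measured by AlphaLISA after 16 hr, decreased signal indicating inhibition.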
uPA generation: qHTS for Inhibitors of Cell Surface uPA Generation | Potency, µM (titrated, usually from 38.3 µM), without a hit: at the top dose activity change, negative = inhibition, most hits filed as inhibitors | cell surface uPA generation assay, qHTS | hit rate 0.31% among 330,000; active = well fitted inhibition curve with a large enough effect; inconclusive = small, poorly fitted or top-dose-only effect; inactive = no such curve, though single readings can be large or run the other way; tested in mouse RAW 264.7 cells; also: potency is read from the fitted curve at half-maximal effect; nearly all actives have a fitted effect of over 55% in size
HT1080 IDH1KD tx: qHTS for induction of synthetic lethality in tumor cells producing 2HG: qHTS for the HT-1080-IDH1KD cell line; hit rate 2% among 360,000; HT-1080 IDH1 knockdown viability, ATP luminescence, 48 h; Potency, µM (top dose mostly 46.1 µM), without a hit: top-dose activity, negative = toxicity, actives largely listed as cytotoxic;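 also: potency is read from the fitted curve at half-maximal effect; 0% = DMSO wells and -100% = cell-free medium wells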
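Viability of IDH1-knockdown HT-1080 fibrosarcoma cells was assessed by CellTiter-Glo after 48 h at 37 °C with titrated compound; concentration-effect curves were classified by fit quality and response size.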
DT40 TDP1 no CPT: qHTS for Inhibitors of human tyrosyl-DNA phosphodiesterase 1 (TDP1): qHTS in cells in absence of CPT. DT40 Tdp1-/- hTDP1 cells, no CPT, ATP luminescence, 48 h. Potency, µM (titrated, usually from 46.2 µM), inactives show at the top dose activity change, negative = growth inhibition, usual class: inhibitors. hit rate 15% among 420,000. AID 686978, 2013; also: potency is read from the fitted curve at half-maximal effect; nearly all actives have a fitted effect of over 55% in size
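Compound effects on proliferation are scored in DT40 Tdp1-/-;hTDP1 cells in the absence of CPT. ATP levels (CellTiter-Glo luminescence) are recorded after a ≥48 hr, 37 °C incubation.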
HT1080-NT tox: qHTS for induction of synthetic lethality in tumor cells producing 2HG: qHTS for the HT-1080-NT fibrosarcoma cell line; HT-1080-NT fibrosarcoma viability, CellTiter-Glo ATP luminescence, 48 h; Potency, µM (doses to about 46.1 µM), inactives show at the top dose activity, negative = less viability, usual class: cytotoxic; hit rate 1.6% among 360,000; AID 686970, 2013;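 also: NT is the 2HG producing partner of a matched IDH1 knockdown line; potency is read from the fitted curve at half-maximal effect; 0% = DMSO-treated cells and -100% = media-only wells without cells; nearly all actives have a fitted effect of over 55% in size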
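Viability of the 2HG-overproducing fibrosarcoma line after 48 hours of compound exposure at 37 degrees C was determined by luminescence with CellTiter-Glo, and concentration-effect curves were then fitted and categorized.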
Numbers without * were called inactive; i = inactive; ? = inconclusive; / = no result shown; [ ] = dose if it differs, or a comment. Unless noted, calls follow the shape of the dose curve; as a rule, active = well fitted curve in the direction sought with a large enough effect; inconclusive = small, poorly fitted or top-dose-only effect, or another doubt; inactive = no such curve, though single readings can be large; an effect the other way counts as inactive or inconclusive. Unless noted, % is scaled to controls: 0 for no effect and ±100 for the full control effect.

SMILES	DT40 TDP1 CPT	IL1B secr inh	uPA generation	HT1080 IDH1KD tx	DT40 TDP1 no CPT	HT1080-NT tox
O=C(CCN1CCOCC1)N/N=C/c1cc(Br)cc(Br)c1O	6.51µM*	103.9	-10.7%	?	18.4µM*	?
O=C(CCC1CCCN(C(=O)c2ccc3cc[nH]c3c2)C1)N1CCN(c2ccccn2)CC1 (stereo not drawn)	16.4µM*	6.1	-1.0%	-7.2%	?	4.1%
COc1cc(N)c(Cl)cc1C(=O)N[C@H]1CCN(CCCOc2ccc(F)cc2)C[C@@H]1OC	-81.6%	/	/	/	26.6µM*	/
Cc1cc(OCC(=O)Nc2sc3c(c2C#N)CCC(C)C3)ccc1Cl (stereo not drawn)	-28.8%	/	/	/	?	/
COc1cccc(CNC(=O)c2nc(Cn3nc(C)c(Br)c3C)no2)c1	-20.2%	/	/	/	?	/
COc1cc2c(cc1OC)CN(C(=O)c1ccc(S(=O)(=O)N3CCCC3)cc1)CC2	-9.3%	-17.4	1.9%	-1.0%	-7.3%	3.2%
Cn1cc(/C=N/NC(N)=S)c2ccccc21	13µM*	-10.2	0.9%	19.4%	3.26µM*	0.0%
CCc1c(C)nc2cc(-c3cccc(Br)c3)[nH]n2c1=O	4.61µM*	27.8	-23.9%	-3.7%	1.46µM*	1.9%
COc1cccc(COc2cc3ccccc3nc2C)c1	10.3µM*	-17.0	-9.0%	-19.6%	9.2µM*	-4.7%
Cc1ccc(S(=O)(=O)N(CC2CO2)c2ccccc2[N+](=O)[O-])cc1 (stereo not drawn)	11.6µM*	?	-8.8%	-16.7%	?	-28.9%
O=C(NCc1ccccc1)c1cc(C2COCCN2C(=O)C2CC2)on1 (stereo not drawn)	-9.2%	-4.3	/	-46.3%	5.2%	1.8%
CC1(C)CC(NCCN2CCN(C3=CC(=C(C#N)C#N)CC(C)(C)C3)CC2)=CC(=C(C#N)C#N)C1	18.4µM*	14.9	-14.4%	4.3%	13µM*	-4.5%
CCC(c1nnnn1C(C)(C)CC)N(CCCN1CCOCC1)Cc1cc2cccc(C)c2[nH]c1=O (stereo not drawn)	14.1µM*	18.0	/	2.6%	?	5.9%
CN(C(=O)c1cccc(NC(=O)Cc2ccc(NC(=O)C3CCCN(C(=O)C4CC4)C3)cc2)c1)C1CCCCC1 (stereo not drawn)	-6.5%	4.9	-10.1%	7.9%	-6.7%	11.3%
CCOC(=O)C(Sc1nnc2c3ccccc3n(CC)c2n1)C(=O)OCC	-17.3%	2.0	/	-18.6%	?	-20.4%
CC(=O)c1c[nH]c(C(=O)NC2CCCCCC2)c1	1.1%	-13.6	-10.5%	12.2%	19.7%	10.5%
Cc1n[nH]c(C)c1S(=O)(=O)N(C)Cc1ccco1	8.6%	7.7	-21.0%	0.0%	4.4%	1.0%
CCNC(=O)C1(C)CCCN(Cc2noc(-c3c(C)noc3C)n2)C1 (stereo not drawn)	-11.1%	31.7	/	16.8%	-7.9%	20.5%
Cc1cccc(S(=O)(=O)NC(=O)C2(C)CCN2C(=O)c2sccc2C)c1 (stereo not drawn)	-6.7%	4.2	/	4.6%	-8.6%	1.4%
COc1ccc(Cl)cc1C(=O)O/N=C(\N)c1ccccn1	-27.9%	-5.0	10µM*	-0.3%	?	-8.6%
COc1cccc2c1C(=O)c1c(O)c3c(c(O)c1C2=O)C[C@@](O)(C(C)=O)C[C@@H]3O[C@H]1C[C@H](N)[C@H](O)[C@H](C)O1	0.0206µM*	-110.2*	-75.2%	0.146µM*	0.0058µM*	0.0731µM*
CN(C)N1C(N)=C(C#N)C(c2cccc3ccccc23)C2=C1CC(c1ccccc1)CC2=O (stereo not drawn)	8.2µM*	-19.8	-7.8%	?	7.31µM*	?
COC(=O)CC1[C@@]2(C)C[C@@]34OC5(C)OC6(CC[C@@]7(C)C(c8ccoc8)OC(=O)C(C(C)=O)C7[C@]6(O5)C(O)[C@@]3(O)C2O)[C@]14C (stereo partly drawn)	-10.0%	/	/	/	1.6%	/
Oc1ccccc1CNCC12CC3CC(CC(C3)C1)C2	?	-86.6*	-0.1%	-25.8%	?	?
CN(C)CCCN(C(=O)c1ccc(S(=O)(=O)N2CCCC2)cc1)c1nc2c(F)cc(F)cc2s1	4.4%	-6.4	1.4%	-5.5%	-23.7%	-13.8%
SMILES	DT40 TDP1 CPT	IL1B secr inh	uPA generation	HT1080 IDH1KD tx	DT40 TDP1 no CPT	HT1080-NT tox
CC(C)CCC[C@](C)(O)c1ccc(C(=O)O)cc1O	0.6%	15.5	/	3.4%	-5.2%	13.8%
O=C(CCCCN1CCCCC1)c1ccccc1	-8.3%	-6.1	2.5%	12.1%	-14.5%	2.6%
Cc1ccc(NC2=NC3(CCCCC3)N=C(N)N2)c(C)c1	23.1µM*	?	/	11.2µM*	?	?
O=S(=O)(c1ccc(Cl)cc1)N1CCC2(CC1)CO2	?	-56.7*	-9.3%	-5.0%	-32.0%	2.3%
CN(C)c1ccc(/C=C/C(=O)c2ccccc2O)cc1	?	2.6	?	13.4%	-22.9%	2.0%
Cc1noc(C)c1-c1nccc(NC2CC2)n1	6.6%	/	/	/	6.3%	/
Cc1c(CN2CCC(Oc3ccc(C(=O)N4CCCCC4)cc3)CC2)cnn1C	1.9%	i	-3.4%	11.4%	5.3%	0.4%
Cc1cc(C)c(NS(=O)(=O)c2ccc3c(c2)n(C)c(=O)n3C)c(C)c1	-28.0%	27.0	-3.3%	5.7%	-3.7%	3.2%
Cc1ccc(S(=O)(=O)N2CCN(c3nc(-c4ncccn4)nc4ccccc34)CC2)cc1	?	/	/	14.0%	11.2µM*	1.3%
CC1CCN(CCCNC(=O)C2CCN(S(=O)(=O)N3CCC4(CC3)OCCO4)CC2)CC1	-3.0%	0.7	-5.7%	12.1%	27.5%	-0.9%
C/C(=N\NC(=O)c1ccc(Cl)c(Cl)c1)c1ccc(Br)s1	1.46µM*	6.4	2.2%	-5.8%	1.46µM*	-0.8%
COc1ccc(C(=O)C2CCCN(Cc3c(O)cccc3OC)C2)cc1OC (stereo not drawn)	?	-18.5	4.5%	?	7.31µM*	-28.6%
COCCn1c(SCc2cnc(-c3ccccc3)s2)nnc1-c1ccncc1	20.6µM*	8.8	2.7%	-16.6%	?	-5.8%
